# Where “and” joins values, the source holds several entries; their conditions need not be identical. Equal entries are not always repeated. Records with an inconclusive call do not appear. Entries that show only a call come without a potency. Calls of active or inactive are those of the source. Unless noted, calls come from the whole dose curve; as a rule, active = well fitted curve in the direction sought with a large enough effect in the repeat runs; inconclusive = weak or mixed curves; inactive = no such curve, though single readings can be large; an effect the other way counts as inactive or inconclusive.
# Biological target: Androgen receptor (Homo sapiens) (UniProt P10275)
# Sequence (P10275 whole entry, looked up): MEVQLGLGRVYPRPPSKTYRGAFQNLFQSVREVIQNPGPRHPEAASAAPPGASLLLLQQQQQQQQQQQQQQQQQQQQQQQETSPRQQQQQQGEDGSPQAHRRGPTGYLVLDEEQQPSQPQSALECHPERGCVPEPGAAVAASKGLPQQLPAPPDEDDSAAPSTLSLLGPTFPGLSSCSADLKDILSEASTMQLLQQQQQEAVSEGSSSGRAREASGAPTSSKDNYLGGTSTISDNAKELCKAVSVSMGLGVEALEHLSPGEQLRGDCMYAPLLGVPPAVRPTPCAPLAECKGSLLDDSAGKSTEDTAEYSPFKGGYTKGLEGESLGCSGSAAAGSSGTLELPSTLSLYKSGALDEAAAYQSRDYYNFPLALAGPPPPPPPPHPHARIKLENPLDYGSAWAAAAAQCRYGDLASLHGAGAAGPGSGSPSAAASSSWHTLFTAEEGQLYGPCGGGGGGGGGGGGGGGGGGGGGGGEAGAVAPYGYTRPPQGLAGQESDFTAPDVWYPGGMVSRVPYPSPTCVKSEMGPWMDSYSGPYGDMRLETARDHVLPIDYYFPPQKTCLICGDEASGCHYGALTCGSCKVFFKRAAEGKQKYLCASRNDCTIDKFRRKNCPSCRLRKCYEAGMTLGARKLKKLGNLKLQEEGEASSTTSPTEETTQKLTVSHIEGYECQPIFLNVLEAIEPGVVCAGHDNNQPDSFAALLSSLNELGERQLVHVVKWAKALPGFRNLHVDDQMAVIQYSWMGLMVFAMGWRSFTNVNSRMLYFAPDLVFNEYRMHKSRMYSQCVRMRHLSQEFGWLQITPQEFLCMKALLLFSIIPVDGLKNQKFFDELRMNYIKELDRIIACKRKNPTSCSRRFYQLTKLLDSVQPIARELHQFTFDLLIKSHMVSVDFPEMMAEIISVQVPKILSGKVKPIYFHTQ
# Experiment: qHTS assay to identify small molecule antagonists of the androgen receptor (AR) signaling pathway (AID 743035; active = well fitted inhibition curve with a large enough effect in the signal ratio in the repeat runs, not every such curve was filed as active; the % refers to the signal ratio)
# Settings: HEK293 AR-UAS-bla, R1881-stimulated, beta-lactamase FRET, 16 h; series mostly up to 58.5 µM
# Outline: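 Quantitative HTS of the Tox21 10K library used HEK293 AR-UAS-bla cells stimulated with R1881 alongside compound for 16 h at 37C, followed by beta-lactamase FRET detection (LiveBLAzer B/G, 2 h, RT).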
row,Compound,outcome
1,Cc1ccc(C)c(OCCCC(C)(C)C(=O)O)c1,inactive
2,CC(C)[C@@H]1CC[C@@H](C)C[C@H]1O,inactive
3,C1N2CN3CN1CN(C2)C3,inactive
4,O=C(c1ccccc1)c1ccccc1,inactive
5,CCCN(CCC)S(=O)(=O)c1ccc(C(=O)O)cc1,inactive
6,CCCCC(CC)COC(=O)/C=C/c1ccc(OC)cc1 (stereo not given),inactive

# Biological target: Androgen receptor (Homo sapiens) (UniProt P10275)
# Experiment: qHTS assay to identify small molecule agonists of the androgen receptor (AR) signaling pathway using the MDA cell line (AID 743040; note: nearly all actives have a fitted effect of over 20% in size; note: potency is the fitted concentration of half-maximal effect)
# Settings: MDA-kb2 AR-luc cells, MMTV luciferase, 16 h; series mostly up to 70.3 µM
# Outline: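 Luciferase read-out, ONE-Glo, 30 min RT. Cells: MDA-kb2 AR-luc, MMTV promoter with AR and GR response elements. Compound exposure 16 h, 37C, 0% CO2, after 5 h pre-incubation. qHTS agonist mode.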
row,Compound,Potency
1,Cc1ccc(C)c(OCCCC(C)(C)C(=O)O)c1,inactive
2,Oc1ccc(/C=C/c2cc(O)cc(O)c2)cc1,6.92 µM (active) and 2.73 µM (active)
3,CC(C)[C@@H]1CC[C@@H](C)C[C@H]1O,inactive
4,C1N2CN3CN1CN(C2)C3,inactive
5,CCCCC(CC)COC(=O)/C=C/c1ccc(OC)cc1 (stereo not given),inactive

# Tested on: not listed separately
# Experiment: qHTS assay to identify small molecule antagonists of the androgen receptor (AR) signaling pathway using the MDA cell line - cell viability counter screen (AID 743041; note: nearly all actives have a fitted effect of over 45% in size)
# Settings: MDA-kb2 viability, CellTiter-Fluor, 16 h, cells co-treated with R1881 androgen agonist; series mostly up to 70.3 µM
# Outline: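 Cytotoxicity counter screen: MDA-kb2 AR-luc cells, compound + R1881, 16 h, 37C, 0% CO2; CellTiter-Fluor added at 15.5 h, fluorescence read after 30 min.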
row,Compound,Potency
1,Cc1ccc(C)c(OCCCC(C)(C)C(=O)O)c1,inactive
2,Nc1ccn([C@H]2CC[C@@H](CO)O2)c(=O)n1,inactive
3,Oc1ccc(/C=C/c2cc(O)cc(O)c2)cc1,inactive
4,Cc1ccc(S(=O)(=O)NC(=O)NN2CCCCCC2)cc1,inactive
5,NC(=O)NC1NC(=O)NC1=O (stereo not given),inactive
6,CCCCCCCCCCCCCCCC(=O)O,inactive
7,CC(C)[C@@H]1CC[C@@H](C)C[C@H]1O,inactive
8,O=C(C1CCCCC1)N1CC(=O)N2CCc3ccccc3C2C1 (stereo not given),inactive
9,C1N2CN3CN1CN(C2)C3,inactive
10,COc1c2occc2cc2ccc(=O)oc12,inactive
11,O=C(c1ccccc1)c1ccccc1,inactive
12,NC(N)=O,inactive
13,Cn1c(=O)c2[nH]cnc2n(C)c1=O,inactive
14,COc1ccc2[nH]cc(CCNC(C)=O)c2c1,inactive

# Reference: PubChem BioAssay (Tox21)
